PubChem BioAssay (NCI)
The panel holds about 83,000 compounds, 20% with a hit somewhere; the sample as a whole holds those more often.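 Cells were grown in 96-well plates and exposed to the test compound at a single concentration for 48 hours; results are reported as percent growth, with values below 10 considered active.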 Active and inactive are the calls of the source.

Each molecule was assayed on NCI-H460 lung (assay: NCI-60 one-dose screen, 48 h (100 = growth as untreated, 0 = no growth, -100 = all killed)). Conditions: 10 µM unless noted.
Procedure: Growth inhibition of the NCI-H460 human Non-Small Cell Lung tumor cell line is measured as a screen for anti-cancer activity. Cells are grown in 96 well plates and exposed to the test compound for 48 hours. Compounds are tested at a single concentration, which is 10^-5 M for most compounds. The reported endpoint is percent growth (GI% or GIPRCNT), where numbers from 0 - 100% represent growth inhibition, and numbers from -100% - 0 represent cell death. For example, a value of 40 represents 60% growth inhibition. A value of 0 means no net growth occurred over the course of the experiment. A value of -40 indicates 40% of cells at the beginning of the experiment died by the end of the experiment. A value of -100 means all cells are dead at the end of the experiment.
NCI-60 Human Tumor Cell Lines Screen was performed using the standard one-dose NCI protocol, which is described in more detail at https://dtp.cancer.gov/discovery_development/nci-60/default.htm.
Compounds with GIPRCNT values below 10 were considered active. Activity score was based on GIPRCNT using the following formula: […]
Score is 0 for GIPRCNT values of 100 or above, 50 for GIPRCNT values of 0, and 100 for GIPRCNT values of -100.

| SMILES | growth |
| --- | --- |
| CCOC(=O)c1c(Cl)c2c(n1Cc1ccc(OC)cc1)-c1oncc1CCC2 | 95.1% (inactive) |
| Cc1nn(-c2ccccc2)c2nc3nc4c(c(N)c3c(-c3ccc(Cl)cc3)c12)CCC4 | 72.7% (inactive) |
| NS(=O)(=O)c1cc(Br)c2c(c1)S(=O)(=O)NCN2 | 112% (inactive) |
| CC(C)NCC(O)COc1ccc(CCOCC2CC2)cc1 (stereo not given) | 108% (inactive) |
| Clc1nc(-c2ccccn2)nc2sc3c(c12)CCCCCC3 | 90.9% (inactive) |
| COc1cc2cc(Oc3ccc(NC(=O)Nc4ccc(Cl)c(C(F)(F)F)c4)cc3)c(C)nc2cc1OCCN1CCCCC1 | -82% (active) |
| Cc1nc2cc(Nc3nc(Nc4ccc(F)cc4)nc(N4CCN(C)CC4)n3)ccc2n1Cc1ccccc1 | 3.42% (active) |
| CCOc1ccc(-c2cnnn2-c2nonc2-n2cccc2)cc1 | 10.2% (inactive) |
| O=C1C(OCCOc2ccccc2)=C(OCCOc2ccccc2)C(=O)c2ccccc21 | -26% (active) |
| COc1ccc(Cn2c(Br)c3c(c2-c2cc(OC)c(OC)c(OC)c2)CCc2sc(N)nc2-3)cc1 | 7.43% (active) |
| O=C(Nc1ccccc1)Oc1cccc2cccnc12 | 74.8% (inactive) |
| Cn1c2ccc(Cl)cc2c2nn(C(=O)c3ccccc3)c(=O)nc21 | 105% (inactive) |
| CCCCC(=O)N/N=C/c1cc(I)cc(I)c1O | 28.1% (inactive) |
| CC(=O)Nc1ccc(Sc2ccc([N+](=O)[O-])o2)cc1 | 46.9% (inactive) |
| COc1cc(C(=O)/C=C/c2c(-c3cccs3)nc3sccn23)cc(OC)c1OC | -27.9% (active) |
| CCCCCCCCCCCCCCn1c2ccccc2c2c3c(c4c5cc(OC)ccc5oc4c21)C(=O)NC3=O | 100% (inactive) |
| Nc1nc2c(s1)CCc1c-2c(Br)n(Cc2ccccc2)c1Br | 98.2% (inactive) |
| COc1cc(C(=O)N(C(C)C)C2CCCCC2)cc(OC)c1OC | 107% (inactive) |
| O=C1/C(=C/c2ccc(Cl)cc2)CN(Cc2cn(CCCNc3ccnc4cc(Cl)ccc34)nn2)C/C1=C\c1ccc(Cl)cc1 | -67.6% (active) |
| COc1ccccc1/C=C/C(=O)/C=C/c1ccccc1O | -58.2% (active) |

| SMILES | growth |
| --- | --- |
| O=C1CC2c3cc(-c4cc5ccccc5o4)ccc3CCN2C(=O)N1c1ccccc1 (stereo not given) | 87.6% (inactive) |
| Cc1ccc(S(=O)(=O)N2CCc3ccc(O)c4c3C2Cc2cc(Cl)ccc2-4)cc1 (stereo not given) | 33.6% (inactive) |
| COc1ccc(-c2nc3sccn3c2/C=C/C(=O)c2cc(OC)c(OC)c(OC)c2)cc1OC | 6.91% (active) |
| O=C1CC(c2ccsc2)c2snc(-c3ccc(Cl)cc3)c2N1 (stereo not given) | 10.6% (inactive) |
| O=c1c2c(=NCCN3CCCC3)cc3c(=O)n(CCCN4CCOCC4)c(=O)c4c(-c5ccc(CN6CCCC6)cc5)cc(c(O)n1CCCN1CCOCC1)c2c4-3 | -62.9% (active) |
| O=c1nc(NO)[nH]c(=O)n1Cc1ccc(F)cc1 | 102% (inactive) |
| Cc1ccc(NS(=O)(=O)c2ccc(-c3cnc(C4CC4)o3)cc2)cc1 | 7.82% (active) |
| COc1ccc(C(=O)COc2cccc(/C=C3\CSc4ccc(C)cc4C3=O)c2)cc1 | 104% (inactive) |
| COC(=O)[C@@]12CC[C@@H](C)[C@]3(C[C@@H](c4ccoc4)OC3=O)[C@H]1CC[C@@H]1O[C@@]12C | 103% (inactive) |
| COc1cc(C2C3=C(COC3=O)N(CCO)c3cc4c(cc32)OCO4)cc(OC)c1O (stereo not given) | 16.1% (inactive) |
| CCCCCCCCCCCC(=O)[O][Sn]([CH2]CCC)([CH2]CCC)[CH2]CCC | -55.2% (active) |
| COc1ccc(/C=C/C(=O)N2CCC(O)CC2)cc1OC1CCCC1 | 104% (inactive) |
| O=C(N/N=C(\CS(=O)(=O)c1ccccc1)c1cc2cc(Br)ccc2oc1=O)c1ccccc1 | 99.7% (inactive) |
| CCCCCCCCCCCCSC1=CC(=O)C=CC1=O | 105% (inactive) |
| CN1CCN(c2ccc3nc(-c4ccc5nc(-c6ccc(C(F)(F)F)cc6)[nH]c5c4)[nH]c3c2)CC1 | 30.9% (inactive) |
| CC1=C(C/C=C(\C)CCC[C@H](C)CCC[C@H](C)CCCC(C)C)C(=O)c2ccccc2C1=O | 114% (inactive) |
| CC(=O)N(CC(O)CO)c1c(I)c(C(=O)NCCO)c(I)c(C(=O)NCC(O)CO)c1I (stereo not given) | 111% (inactive) |
| COc1ccc2nc(-n3nc(C)cc3C)c(-n3nc(C)cc3C)nc2c1 | 108% (inactive) |
| Nc1c(Br)cc(Br)cc1-c1n[nH]c(=O)[nH]c1=O | 102% (inactive) |
| Cc1ccc(C2SCC(=O)N2NC(=O)c2[nH]c3ccc(F)cc3c2-c2ccccc2)cc1 (stereo not given) | 92.2% (inactive) |
